The results in this text go back to PubChem BioAssay (EPA / NIEHS).

Records with an inconclusive call do not appear. Activity calls are given as the source filed them. The calls were made as follows, unless noted: active = hit-call score of the fitted dose curve at least 0.9, where 1 is the maximum; inconclusive = response in the unintended direction; inactive = score below 0.9.

Assay [1] in a line: ATG_NF_kB_CIS: Attagene CIS-FACTORIAL HepG2 Assay for human Nuclear Factor Kappa B (NF-kB) (AID 2282991; active = hit-call score of the fitted dose curve at least 0.9, where 1 is the maximum; inactive = score below 0.9). The conditions noted are these: HepG2 Attagene cis-factorial NF-kB reporter mRNA; actives raise or lower the signal. A digest of the protocol:
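Measures mRNA induction of an NF-kB-responsive cis-element reporter in HepG2 cells transfected with multiple reporter units, sampled 24 h post-dosing; quantified by fluorescence after RT-PCR and capillary electrophoresis, fitted for activation or inhibition against DMSO.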

Assay [2] in a line: ATG_NRF2_ARE_CIS: Attagene CIS-FACTORIAL HepG2 Assay for human Nuclear Factor Erythroid 2 Related Factor 2 (NFR2) response to Antioxidant Response Elements (ARE) (AID 2282992; active = hit-call score of the fitted dose curve at least 0.9, where 1 is the maximum; inactive = score below 0.9). As to conditions: HepG2 Attagene ARE/NRF2 reporter, transcription factor activity; actives raise or lower the signal. A digest of the protocol:
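Endogenous transcription factor activity read out as reporter transcript levels (RT-PCR plus capillary electrophoresis, fluorescence) in transiently transfected HepG2 cells. Measured at 24 h after dosing; gain or loss of signal fitted versus DMSO.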

The nature of assay [3]: ATG_Oct_MLP_CIS: Attagene CIS-FACTORIAL HepG2 Assay for human Octamer-Binding Transcription Factor (Oct) (AID 2282993; active = hit-call score of the fitted dose curve at least 0.9, where 1 is the maximum; inactive = score below 0.9). As to conditions: HepG2 Attagene cis-factorial Oct reporter, mRNA; actives raise or lower the signal. A digest of the protocol:
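Transient MRTU transfection of HepG2 → 24 h compound treatment → RNA isolation, reverse transcription, PCR → 6-FAM primer extension, HpaI digest → capillary electrophoresis. Activity fitted both directions against DMSO.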

Assay [4] deals with Cellular tumor antigen p53 (Homo sapiens) (UniProt P04637). In words: ATG_p53_CIS: Attagene CIS-FACTORIAL HepG2 Assay for human p53 Transcription Factor (AID 2282994; active = hit-call score of the fitted dose curve at least 0.9, where 1 is the maximum; inactive = score below 0.9). As to conditions: HepG2 p53 cis-element reporter, Attagene mRNA; actives raise or lower the signal. A digest of the protocol:
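Endogenous p53 activity read in transiently transfected HepG2 from a cis-element-driven reporter transcript after 24 h exposure. RNA reverse-transcribed, PCR-amplified, fluorescently labelled and sized by capillary electrophoresis; gain or loss fitted against DMSO baseline.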

The target in assay [5] is human Peroxisome Proliferator-activated Receptor alpha (PPARa), PPARA (gene 5465) (UniProt Q07869). Nature of the assay: ATG_PPARa_TRANS: Attagene TRANS-FACTORIAL HepG2 Assay for human Peroxisome Proliferator-activated Receptor alpha (PPARa) (AID 2283001).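 As to AC50: potency for gain of reporter signal over DMSO so agonist or activator.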 The procedure, abridged:
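Transient HepG2 transfection, GAL4-UAS reporters, NR-Gal4 chimeras; 24 h compound exposure. Readout: reporter transcripts by RT-PCR, 6-FAM primer extension, HpaI digest, capillary electrophoresis. Positive direction vs DMSO baseline.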

For assay [6], the target named is human Peroxisome Proliferator-activated Receptor delta (PPARd), PPARD (gene 5467) (UniProt Q03181). In words: ATG_PPARd_TRANS: Attagene TRANS-FACTORIAL HepG2 Assay for human Peroxisome Proliferator-activated Receptor delta (PPARd) (AID 2283002). A digest of the protocol: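 HepG2 cells transiently transfected with GAL4-UAS multiplexed reporter units driven by exogenous chimeric NR-GAL4 proteins; 24 h compound exposure. Reporter mRNA measured by RT-PCR, 6-FAM primer extension, HpaI digestion and capillary electrophoresis; gain of signal fitted relative to DMSO.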

In assay [7] the target is human Retinoic Acid Receptor beta (RARb), RARB (gene 5915) (UniProt P10826). Nature of the assay: ATG_RARb_TRANS: Attagene TRANS-FACTORIAL HepG2 Assay for human Retinoic Acid Receptor beta (AID 2283004). A digest of the protocol:
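Fluorescent capillary-electrophoresis detection of GAL4-UAS reporter mRNA defines the endpoint, with induction over DMSO-treated wells scored as activity. Transiently transfected human hepatoma HepG2 cells expressing exogenous NR–Gal4 proteins are exposed to test chemicals for 24 h.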

Assay [8] deals with Retinoic acid receptor alpha (Homo sapiens) (UniProt P10276). In words: ATG_RARa_TRANS: Attagene TRANS-FACTORIAL HepG2 Assay for human Retinoic Acid Receptor alpha (RARa) (AID 2283005).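 As to AC50: potency for increased reporter signal meaning RARa activation over DMSO.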 A digest of the protocol:
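HepG2 transiently transfected with multiplex GAL4-UAS reporter units including a human RARa–GAL4 chimera; 24 h compound exposure. Reporter mRNA quantified by RT-PCR, 6-FAM labeling and capillary electrophoresis; gain of signal versus DMSO.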

The target of assay [9] is Peroxisome proliferator-activated receptor gamma (Homo sapiens) (UniProt P37231). In words: ATG_PPARg_TRANS: Attagene TRANS-FACTORIAL HepG2 Assay for human Peroxisome Proliferator-activated Receptor-gamma (PPARg) (AID 2283007). A digest of the protocol: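 Gain-of-signal endpoint relative to DMSO, derived from reporter mRNA levels quantified by RT-PCR and capillary electrophoresis. Cells were HepG2 transiently expressing a chimeric NR-Gal4 construct with GAL4-UAS reporters, exposed to chemicals for 24 h.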

The target in assay [10] is Nuclear receptor subfamily 1 group I member 2 (Homo sapiens) (UniProt O75469). In words: ATG_PXR_TRANS: Attagene TRANS-FACTORIAL HepG2 Assay for human Pregnane X Receptor (PXR) (AID 2283008). A digest of the protocol: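 Transactivation by exogenous PXR–GAL4 fusion measured as reporter transcript induction after 24 h compound treatment of transfected human HepG2 cells. Read-out via RT-PCR and capillary electrophoresis of labelled fragments, fitted upward relative to DMSO.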

Assay [11] deals with human Retinoic Acid Receptor gamma (RARg), RARG (gene 5916) (UniProt P13631). In words: ATG_RARg_TRANS: Attagene TRANS-FACTORIAL HepG2 Assay for human Retinoic Acid Receptor gamma (RARg) (AID 2283009). A digest of the protocol: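 Readout: reporter transcript levels via RT-PCR, 6-FAM primer-extension labelling, HpaI digestion and capillary electrophoresis. Cells: HepG2 carrying transfected RARg-GAL4 chimera plus UAS reporter set. Dosing 24 h; DMSO negative control.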

Assay [12] deals with Retinoic acid receptor RXR-alpha (Homo sapiens) (UniProt P19793). Nature of the assay: ATG_RXRa_TRANS: Attagene TRANS-FACTORIAL HepG2 Assay for human Retinoid X Receptor alpha (RXRa) (AID 2283012). A digest of the protocol:
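Read-out: fluorescent reporter-transcript fragments quantified by capillary electrophoresis after RT-PCR. Transiently transfected HepG2 cells carrying GAL4-UAS reporters and NR-GAL4 chimeras were exposed to chemical for 24 h; activity scored as increase over DMSO.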

For assay [13], the target named is human RAR-related Orphan Receptor gamma (RORg), RORC (gene 6097) (UniProt P51449). In words: ATG_RORg_TRANS: Attagene TRANS-FACTORIAL HepG2 Assay for human RAR-related Orphan Receptor gamma (RORg) (AID 2283011). The procedure, abridged: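 Chimeric RORg-Gal4 transactivation in transfected HepG2; 24 h exposure; RT-PCR/capillary electrophoresis readout of reporter mRNA, DMSO baseline.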

Assay [14] deals with human RAR-related Orphan Receptor beta (RORb), RORB (gene 6096) (UniProt Q92753). Nature of the assay: ATG_RORb_TRANS: Attagene TRANS-FACTORIAL HepG2 Assay for human RAR-related Orphan Receptor beta (RORb) (AID 2283010). The procedure, abridged:
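HepG2, transient MRTU transfection (GAL4-UAS reporters, exogenous NR-Gal4 chimeras); 24 h compound exposure; total RNA → RT-PCR → 6-FAM primer extension → HpaI digest → CE fluorescence. Positive direction vs DMSO baseline.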

Chain of human RAR-related Orphan Receptor beta (RORb), RORB (gene 6096) (Q92753 whole entry, looked up, the tested form may be a part): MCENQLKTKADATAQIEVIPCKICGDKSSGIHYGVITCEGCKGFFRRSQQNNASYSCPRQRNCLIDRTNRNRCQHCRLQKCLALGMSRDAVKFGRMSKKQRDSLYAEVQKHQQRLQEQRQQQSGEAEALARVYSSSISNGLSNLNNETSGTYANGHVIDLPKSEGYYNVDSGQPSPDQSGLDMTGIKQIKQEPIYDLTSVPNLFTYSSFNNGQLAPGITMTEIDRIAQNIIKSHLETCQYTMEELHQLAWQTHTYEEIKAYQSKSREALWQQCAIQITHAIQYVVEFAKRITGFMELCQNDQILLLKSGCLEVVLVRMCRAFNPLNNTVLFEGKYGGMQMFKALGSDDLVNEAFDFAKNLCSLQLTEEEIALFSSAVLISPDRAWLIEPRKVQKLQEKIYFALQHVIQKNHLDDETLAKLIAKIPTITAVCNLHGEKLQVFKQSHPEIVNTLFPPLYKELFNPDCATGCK
Chain of Retinoic acid receptor alpha (Homo sapiens) (P10276 whole entry, looked up, the tested form may be a part): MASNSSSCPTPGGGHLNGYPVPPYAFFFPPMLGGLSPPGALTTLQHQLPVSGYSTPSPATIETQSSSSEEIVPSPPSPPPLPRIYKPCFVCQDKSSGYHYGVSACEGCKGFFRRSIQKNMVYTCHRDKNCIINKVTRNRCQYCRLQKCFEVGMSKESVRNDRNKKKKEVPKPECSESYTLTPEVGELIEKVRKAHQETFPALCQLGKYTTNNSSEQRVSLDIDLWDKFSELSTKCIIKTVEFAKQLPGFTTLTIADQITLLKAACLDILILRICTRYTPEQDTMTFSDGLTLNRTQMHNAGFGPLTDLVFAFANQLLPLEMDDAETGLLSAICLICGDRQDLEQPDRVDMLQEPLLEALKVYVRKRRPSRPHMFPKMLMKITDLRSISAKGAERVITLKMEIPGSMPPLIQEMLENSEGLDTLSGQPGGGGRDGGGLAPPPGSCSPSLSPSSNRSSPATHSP
Chain of Nuclear receptor subfamily 1 group I member 2 (Homo sapiens) (O75469 whole entry, looked up, the tested form may be a part): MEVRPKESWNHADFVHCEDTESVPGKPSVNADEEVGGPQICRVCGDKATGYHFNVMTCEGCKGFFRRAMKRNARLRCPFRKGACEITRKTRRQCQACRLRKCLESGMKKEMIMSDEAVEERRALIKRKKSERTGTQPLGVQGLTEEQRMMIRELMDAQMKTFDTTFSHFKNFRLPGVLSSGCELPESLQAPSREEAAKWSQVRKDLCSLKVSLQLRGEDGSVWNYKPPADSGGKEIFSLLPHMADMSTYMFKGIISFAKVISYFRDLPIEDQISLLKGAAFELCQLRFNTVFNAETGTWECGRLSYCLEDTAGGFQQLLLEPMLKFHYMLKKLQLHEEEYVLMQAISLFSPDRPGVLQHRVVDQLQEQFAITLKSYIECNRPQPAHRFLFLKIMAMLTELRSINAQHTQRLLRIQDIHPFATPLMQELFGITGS
Chain of human Peroxisome Proliferator-activated Receptor alpha (PPARa), PPARA (gene 5465) (Q07869 whole entry, looked up, the tested form may be a part): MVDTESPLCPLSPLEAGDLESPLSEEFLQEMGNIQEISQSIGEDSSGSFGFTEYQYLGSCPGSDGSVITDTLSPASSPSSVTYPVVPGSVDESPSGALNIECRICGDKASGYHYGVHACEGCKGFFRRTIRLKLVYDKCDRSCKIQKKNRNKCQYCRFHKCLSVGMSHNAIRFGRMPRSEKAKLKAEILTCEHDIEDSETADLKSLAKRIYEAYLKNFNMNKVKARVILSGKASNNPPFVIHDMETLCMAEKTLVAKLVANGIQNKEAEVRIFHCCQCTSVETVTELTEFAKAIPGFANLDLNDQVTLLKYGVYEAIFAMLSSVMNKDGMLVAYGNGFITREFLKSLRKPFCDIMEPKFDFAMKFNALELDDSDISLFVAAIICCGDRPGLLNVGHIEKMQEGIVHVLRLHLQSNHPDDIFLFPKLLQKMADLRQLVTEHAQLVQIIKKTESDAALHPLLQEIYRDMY
Chain of human RAR-related Orphan Receptor gamma (RORg), RORC (gene 6097) (P51449 whole entry, looked up, the tested form may be a part): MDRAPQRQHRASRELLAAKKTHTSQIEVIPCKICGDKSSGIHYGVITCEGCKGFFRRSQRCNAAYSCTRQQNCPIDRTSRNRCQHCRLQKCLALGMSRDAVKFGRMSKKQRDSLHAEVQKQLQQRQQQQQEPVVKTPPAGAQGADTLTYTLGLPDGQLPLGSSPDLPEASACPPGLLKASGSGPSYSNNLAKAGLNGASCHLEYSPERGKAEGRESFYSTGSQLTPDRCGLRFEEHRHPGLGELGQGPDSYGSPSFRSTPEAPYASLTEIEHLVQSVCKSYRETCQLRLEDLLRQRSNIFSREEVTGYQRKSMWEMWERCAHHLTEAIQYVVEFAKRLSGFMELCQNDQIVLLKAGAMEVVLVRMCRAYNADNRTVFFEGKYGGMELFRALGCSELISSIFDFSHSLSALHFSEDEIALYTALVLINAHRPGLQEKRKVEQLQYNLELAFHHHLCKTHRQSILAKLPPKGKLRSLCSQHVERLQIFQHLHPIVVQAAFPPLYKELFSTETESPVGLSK
Chain of human Retinoic Acid Receptor gamma (RARg), RARG (gene 5916) (P13631 whole entry, looked up, the tested form may be a part): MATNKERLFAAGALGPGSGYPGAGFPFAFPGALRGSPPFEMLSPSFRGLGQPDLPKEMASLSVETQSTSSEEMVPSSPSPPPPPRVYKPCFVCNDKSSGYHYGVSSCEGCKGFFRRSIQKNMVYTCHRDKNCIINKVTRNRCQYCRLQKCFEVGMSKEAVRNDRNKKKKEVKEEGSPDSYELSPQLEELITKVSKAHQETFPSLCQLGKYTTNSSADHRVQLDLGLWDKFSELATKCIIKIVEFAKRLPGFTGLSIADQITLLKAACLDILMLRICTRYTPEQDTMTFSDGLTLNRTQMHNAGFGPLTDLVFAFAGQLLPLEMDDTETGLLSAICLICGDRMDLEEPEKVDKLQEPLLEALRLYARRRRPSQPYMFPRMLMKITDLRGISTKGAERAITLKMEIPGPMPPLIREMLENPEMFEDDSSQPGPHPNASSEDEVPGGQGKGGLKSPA
Chain of Retinoic acid receptor RXR-alpha (Homo sapiens) (P19793 whole entry, looked up, the tested form may be a part): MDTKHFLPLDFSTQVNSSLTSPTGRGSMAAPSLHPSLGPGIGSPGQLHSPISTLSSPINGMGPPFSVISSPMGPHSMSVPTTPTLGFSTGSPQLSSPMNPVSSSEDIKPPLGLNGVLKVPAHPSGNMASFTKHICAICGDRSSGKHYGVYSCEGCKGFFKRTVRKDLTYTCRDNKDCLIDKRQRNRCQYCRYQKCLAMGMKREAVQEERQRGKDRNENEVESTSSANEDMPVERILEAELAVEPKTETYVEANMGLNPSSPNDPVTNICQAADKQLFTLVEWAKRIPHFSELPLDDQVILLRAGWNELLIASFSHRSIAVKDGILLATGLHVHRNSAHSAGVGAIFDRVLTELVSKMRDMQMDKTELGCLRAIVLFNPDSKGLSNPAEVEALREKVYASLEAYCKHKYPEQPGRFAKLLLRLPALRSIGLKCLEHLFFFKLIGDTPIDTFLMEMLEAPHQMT
Chain of Peroxisome proliferator-activated receptor gamma (Homo sapiens) (P37231 whole entry, looked up, the tested form may be a part): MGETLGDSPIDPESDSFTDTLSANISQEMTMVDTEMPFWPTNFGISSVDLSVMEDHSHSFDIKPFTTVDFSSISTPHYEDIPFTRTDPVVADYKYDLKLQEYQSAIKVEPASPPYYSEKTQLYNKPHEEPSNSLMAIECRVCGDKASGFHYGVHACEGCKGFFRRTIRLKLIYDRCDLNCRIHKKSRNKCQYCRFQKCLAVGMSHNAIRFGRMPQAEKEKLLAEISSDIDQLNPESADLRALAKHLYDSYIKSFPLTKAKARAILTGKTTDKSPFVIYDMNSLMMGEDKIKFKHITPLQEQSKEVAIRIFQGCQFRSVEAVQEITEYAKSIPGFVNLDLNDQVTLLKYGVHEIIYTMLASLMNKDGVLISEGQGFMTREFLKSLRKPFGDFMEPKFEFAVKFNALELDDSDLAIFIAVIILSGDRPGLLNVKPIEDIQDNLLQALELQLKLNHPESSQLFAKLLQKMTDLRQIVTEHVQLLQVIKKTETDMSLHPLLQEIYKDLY
Chain of human Peroxisome Proliferator-activated Receptor delta (PPARd), PPARD (gene 5467) (Q03181 whole entry, looked up, the tested form may be a part): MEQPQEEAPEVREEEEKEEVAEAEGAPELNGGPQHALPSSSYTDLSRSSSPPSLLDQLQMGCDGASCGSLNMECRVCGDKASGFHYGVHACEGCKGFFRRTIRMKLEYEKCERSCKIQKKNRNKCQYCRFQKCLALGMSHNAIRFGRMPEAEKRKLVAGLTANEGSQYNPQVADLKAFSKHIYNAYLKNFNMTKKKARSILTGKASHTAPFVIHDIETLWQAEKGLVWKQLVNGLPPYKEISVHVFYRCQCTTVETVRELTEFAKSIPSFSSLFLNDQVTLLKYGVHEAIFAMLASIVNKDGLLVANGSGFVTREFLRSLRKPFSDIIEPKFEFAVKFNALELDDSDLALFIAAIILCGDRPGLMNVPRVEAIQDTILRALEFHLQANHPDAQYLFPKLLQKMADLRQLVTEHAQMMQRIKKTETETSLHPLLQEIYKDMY
Chain of human Retinoic Acid Receptor beta (RARb), RARB (gene 5915) (P10826 whole entry, looked up, the tested form may be a part): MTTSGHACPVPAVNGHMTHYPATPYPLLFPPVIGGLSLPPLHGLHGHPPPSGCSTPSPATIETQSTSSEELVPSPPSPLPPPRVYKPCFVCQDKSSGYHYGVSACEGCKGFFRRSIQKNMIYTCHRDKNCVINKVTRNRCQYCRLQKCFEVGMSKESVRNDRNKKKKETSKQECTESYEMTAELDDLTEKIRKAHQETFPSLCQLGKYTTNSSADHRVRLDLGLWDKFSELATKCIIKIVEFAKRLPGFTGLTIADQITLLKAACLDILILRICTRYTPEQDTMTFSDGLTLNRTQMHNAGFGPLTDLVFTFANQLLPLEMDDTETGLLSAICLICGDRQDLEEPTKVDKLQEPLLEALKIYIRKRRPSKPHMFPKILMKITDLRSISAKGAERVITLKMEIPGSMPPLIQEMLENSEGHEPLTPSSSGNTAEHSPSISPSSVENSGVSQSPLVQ

On to `O=C1c2ccccc2C(=O)C1C(=O)C(c1ccccc1)c1ccc(Cl)cc1` (stereo not given), for which the AC50 was 26.3 µM (active) in assay [1]; 3.96 µM (active) in [2]; 6.7 µM (active) in assay [3]; 26.1 µM (active) in assay [8]; 3.11 µM (active) in [9]; 2.45 µM (active) in [10]. Also, the result in [4], in [5], in assay [6], in assay [7], in assay [11] and in assay [12] was inactive.
On to `OCC(c1ccc(Cl)cc1)c1ccc(Cl)cc1`, for which the molecule was called inactive in assay [1], in assay [4] and in assay [12]. Further, the AC50 was 43.6 µM (active) in [2]; 57.9 µM (active) in [3]; 55 µM (active) in assay [5]; 39.2 µM (active) in [9]; 20.1 µM (active) in assay [10].
As for `CCCCC(CC)C(=O)Cl` (stereo not given), the molecule was called inactive in [1], in assay [2], in assay [3], in assay [4], in assay [5] and in assay [9]. Besides, the molecule was classed as inactive in assay [10] and in [13].
Take `O=S1(=O)OC(c2cc(Br)c(O)c(Br)c2)(c2cc(Br)c(O)c(Br)c2)c2ccccc21`: the AC50 in [1] was 93 µM (active); in assay [2], 60.1 µM (active); in assay [4], 126 µM (active); in [9] it was 36.9 µM (active). Also, the molecule was classed as inactive in [3], in assay [5], in assay [6], in assay [8], in assay [10] and in assay [11]. For the same molecule, the molecule was called inactive in [12].
Turning to `CC(=O)CN(CC(C)=O)N=O`, the result in [1], in assay [2], in assay [3], in assay [4], in assay [5] and in assay [6] was inactive. Besides, the molecule was called inactive in assay [9], in [10] and in assay [12].
Consider `CC1(C)[C@H](/C=C2\CCSC2=O)[C@@H]1C(=O)OCc1coc(Cc2ccccc2)c1`, for which the outcome in assay [1], in [3], in assay [4], in assay [5], in assay [6] and in [14] was inactive. For the same molecule, the AC50 is 35.8 µM (active) in [2], 1.05 µM (active) in assay [9] and 0.731 µM (active) in assay [10].
Turning to `CN(C)c1ccc(N=O)cc1`, the values for the AC50 in assay [1], in [2] and in [4] were 6.42 µM (active), 1.39 µM (active) and 44.6 µM (active), respectively. Besides, the result in [3], in assay [6], in assay [7], in assay [8], in assay [9] and in assay [10] was inactive. For the same molecule, the molecule was called inactive in [11], in assay [14] and in assay [13].
Regarding `CS(=O)(=O)c1ccc(C(=O)C2C(=O)CCCC2=O)c(Cl)c1COCC(F)(F)F`, the molecule was called inactive in [1], in assay [2], in assay [3], in assay [4], in assay [5] and in assay [10]. The outcome in assay [13] and in assay [12] was inactive.
For `N#Cc1ccccc1N`, the molecule was called inactive in assay [1], in assay [2], in [3], in assay [4], in assay [5] and in assay [7]. In addition, the molecule was classed as inactive in [8], in assay [10], in [14] and in assay [13].
In the case of `CC(=Cc1ccccc1)[N+](=O)[O-]`, the AC50 is 11.1 µM (active) in assay [1]; 2.61 µM (active) in assay [2]; 18 µM (active) in assay [4]; 11.1 µM (active) in assay [5]; 3.91 µM (active) in assay [9]. In addition, the molecule was called inactive in assay [3].
With `BrCC(Br)c1ccccc1` (stereo not given), the outcome in [1], in assay [2], in assay [3], in assay [4], in assay [5] and in assay [9] was inactive. The outcome in [13] and in assay [12] was inactive.
Regarding `CC(c1ccccc1)(c1ccc(O)cc1)c1ccc(O)cc1`, the AC50 in assay [1] was 14.6 µM (active); in assay [2], 11.1 µM (active); in assay [3], 11.1 µM (active); in assay [4], 16.2 µM (active); in assay [10], 2.54 µM (active). Moreover, the result in assay [6], in assay [7], in [8] and in assay [9] was inactive.

As usually defined, the AC50 is the concentration at which the activity in the assay is half-maximal.
